According to PubChem BioAssay AID1159580 (chemical genetic matrix, 2015):
About 2,000 (36%) of roughly 5,500 compounds were called active. About 18% were inconclusive and are not listed. Rule as the data show it: active = normalized growth mostly below about 0.91 (no sharp cut-off); inconclusive = no clear call, values can overlap the other calls; inactive = mostly above about 0.92. The list shows a part of the results.

Assay: chemical genetic growth profiling, strain panel (AID 1159580);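 also: tested at 20 µM; growth read once vehicle control cultures reached saturation at 30 °C; 1 = growth at the plate median or of vehicle wells; lower values mean less growth of the strain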
Settings: growth OD

Measured: normalized growth

NC(=O)c1ccc([N+](=O)[O-])cc1Cl
inactive: S. cerevisiae deletion strains, locus YKL009W, strain mrt4, hits give low values 0.977 | S. cerevisiae deletion strains, locus YKL068W, hits give low values 0.977 | S. cerevisiae deletion strains, locus YKL085W, strain MDH1 (second series), hits give low values 0.98 | S. cerevisiae deletion strains, locus YKL085W, strain MDH1, hits give low values 0.98 | S. cerevisiae deletion strains, locus YKL160W, strain elf1, hits give low values 1.03 | S. cerevisiae deletion strains, locus YKL190W, strain CNB1, hits give low values 0.968 | S. cerevisiae deletion strains, locus YKR001C, strain vps1, hits give low values 0.969 | S. cerevisiae deletion strains, locus YKR026C, strain gcn3, hits give low values 0.981 | S. cerevisiae deletion strains, locus YKR091W, strain srl3, hits give low values 0.977 | S. cerevisiae deletion strains, locus YLL001W, strain dnm1, hits give low values 1 | S. cerevisiae deletion strains, locus YLL026W, hits give low values 1.01 | S. cerevisiae deletion strains, locus YLL041C, strain sdh2, hits give low values 0.982 | S. cerevisiae deletion strains, locus YLR027C, strain aat2, hits give low values 1.01 | S. cerevisiae deletion strains, locus YLR039C, strain RIC1, hits give low values 0.927 | S. cerevisiae deletion strains, locus YLR058C, strain SHM2, hits give low values 0.963 | S. cerevisiae deletion strains, locus YLR102C, strain apc9, hits give low values 0.971 | S. cerevisiae deletion strains, locus YLR113W, strain HOG1, hits give low values 0.961 | S. cerevisiae deletion strains, locus YLR221C, strain rsa3, hits give low values 0.956 | S. cerevisiae deletion strains, locus YLR258W, strain gsy2, hits give low values 0.956 | S. cerevisiae deletion strains, locus YLR262C, strain YPT6 (second series), hits give low values 0.991 | S. cerevisiae deletion strains, locus YLR262C, strain YPT6, hits give low values 0.838 | S. cerevisiae deletion strains, locus YLR268W, strain sec22, hits give low values 0.961 | S. cerevisiae deletion strains, locus YLR320W, strain mms22, hits give low values 0.965 | S. cerevisiae deletion strains, locus YLR330W, strain CHS5, hits give low values 0.98 | S. cerevisiae deletion strains, locus YLR342W, strain FKS1 (second series), hits give low values 1 | S. cerevisiae deletion strains, locus YLR342W, strain FKS1, hits give low values 1 | S. cerevisiae deletion strains, locus YLR357W, strain rsc2, hits give low values 0.965 | S. cerevisiae deletion strains, locus YLR370C, strain arc18, hits give low values 0.972 | S. cerevisiae deletion strains, locus YLR371W, strain rom2, hits give low values 0.982 | S. cerevisiae deletion strains, locus YLR384C, strain iki3, hits give low values 0.992 | S. cerevisiae deletion strains, locus YLR418C, strain cdc73, hits give low values 0.949 | S. cerevisiae deletion strains, locus YML016C, strain PPZ1, hits give low values 0.98 | S. cerevisiae deletion strains, locus YML032C, strain rad52, hits give low values 0.999 | S. cerevisiae deletion strains, locus YML120C, strain ndi1, hits give low values 1 | S. cerevisiae deletion strains, locus YML124C, strain tub3, hits give low values 0.984 | S. cerevisiae deletion strains, locus YMR058W, strain fet3, hits give low values 0.977 | S. cerevisiae deletion strains, locus YMR078C, strain ctf18, hits give low values 0.977 | S. cerevisiae deletion strains, locus YMR125W, strain sto1, hits give low values 0.973 | S. cerevisiae deletion strains, locus YMR129W, hits give low values 0.975 | S. cerevisiae deletion strains, locus YMR205C, strain PFK2, hits give low values 1.01 | S. cerevisiae deletion strains, locus YMR223W, strain ubp8, hits give low values 0.988 | S. cerevisiae deletion strains, locus YMR231W, strain pep5, hits give low values 0.98 | S. cerevisiae deletion strains, locus YMR263W, strain SAP30, hits give low values 0.968 | S. cerevisiae deletion strains, locus YMR307W, strain GAS1, hits give low values 0.891 | S. cerevisiae deletion strains, locus YNL067W, strain RPL9B, hits give low values 0.969 | S. cerevisiae deletion strains, locus YNL071W, strain lat1, hits give low values 0.974 | S. cerevisiae deletion strains, locus YNL128W, strain TEP1, hits give low values 0.972 | S. cerevisiae deletion strains, locus YNL153C, strain GIM3, hits give low values 0.964 | S. cerevisiae deletion strains, locus YNL183C, strain NPR1, hits give low values 0.895 | S. cerevisiae deletion strains, locus YNL209W, strain ssb2, hits give low values 0.964 | S. cerevisiae deletion strains, locus YNL233W, strain BNI4, hits give low values 0.982 | S. cerevisiae deletion strains, locus YNL248C, strain rpa49, hits give low values 0.931 | S. cerevisiae deletion strains, locus YNL250W, strain rad50, hits give low values 0.971 | S. cerevisiae deletion strains, locus YNL271C, strain bni1, hits give low values 0.981 | S. cerevisiae deletion strains, locus YNL298W, strain CLA4, hits give low values 0.98 | S. cerevisiae deletion strains, locus YNL307C, strain MCK1, hits give low values 0.989 | S. cerevisiae deletion strains, locus YNL322C, strain KRE1 (second series), hits give low values 0.983 | S. cerevisiae deletion strains, locus YNL322C, strain KRE1, hits give low values 0.981 | S. cerevisiae deletion strains, locus YNR049C, strain mso1, hits give low values 0.97 | S. cerevisiae deletion strains, locus YNR052C, strain pop2, hits give low values 0.978 | S. cerevisiae deletion strains, locus YOL006C, strain TOP1, hits give low values 0.886 | S. cerevisiae deletion strains, locus YOL012C, strain htz1 0.79 | S. cerevisiae deletion strains, locus YOL147C, strain pex11, hits give low values 0.98 | S. cerevisiae deletion strains, locus YOR001W, strain rrp6, hits give low values 1 | S. cerevisiae deletion strains, locus YOR061W, strain CKA2, hits give low values 0.951 | S. cerevisiae deletion strains, locus YOR069W, strain VPS5, hits give low values 0.993 | S. cerevisiae deletion strains, locus YOR070C, strain gyp1, hits give low values 0.972 | S. cerevisiae deletion strains, locus YOR080W, strain dia2, hits give low values 0.999 | S. cerevisiae deletion strains, locus YOR083W, strain WHI5, hits give low values 0.989 | S. cerevisiae deletion strains, locus YOR106W, strain vam3, hits give low values 0.987 | S. cerevisiae deletion strains, locus YOR136W, strain idh2, hits give low values 0.99 | S. cerevisiae deletion strains, locus YOR144C, strain elg1, hits give low values 0.991 | S. cerevisiae deletion strains, locus YOR184W, strain ser1, hits give low values 0.982 | S. cerevisiae deletion strains, locus YOR231W, strain MKK1, hits give low values 0.956 | S. cerevisiae deletion strains, locus YOR265W, strain rbl2, hits give low values 0.985 | S. cerevisiae deletion strains, locus YOR270C, strain vph1, hits give low values 0.929 | S. cerevisiae deletion strains, locus YOR290C, strain snf2, hits give low values 0.915 | S. cerevisiae deletion strains, locus YOR316C, strain cot1, hits give low values 0.962 | S. cerevisiae deletion strains, locus YPL051W, strain arl3, hits give low values 0.988 | S. cerevisiae deletion strains, locus YPL055C, strain LGE1, hits give low values 0.941 | S. cerevisiae deletion strains, locus YPL078C, strain atp4, hits give low values 1.02 | S. cerevisiae deletion strains, locus YPL106C, strain sse1, hits give low values 0.957 | S. cerevisiae deletion strains, locus YPL240C, strain hsp82, hits give low values 0.986 | S. cerevisiae deletion strains, locus YPL241C, strain CIN2, hits give low values 1.01 | S. cerevisiae deletion strains, locus YPL256C, strain CLN2, hits give low values 0.941 | S. cerevisiae deletion strains, locus YPR119W, strain clb2, hits give low values 0.986 | S. cerevisiae deletion strains, locus YPR141C, strain kar3, hits give low values 0.955 | S. cerevisiae deletion strains, locus YPR163C, strain tif3, hits give low values 0.989 | S. cerevisiae deletion strains, locus YPR167C, strain met16, hits give low values 0.962 | S. cerevisiae deletion strains, strain wtn01, hits give low values 0.969 | S. cerevisiae strains, strain wild type, hits give low values 0.981
